The values that follow come from PubChem BioAssay (EPA / NIEHS).

Active and inactive are the calls of the source. The calls were made as follows: active = hit-call score of the fitted dose curve at least 0.9, where 1 is the maximum; inactive = score below 0.9.

Read-out in experiment [1]: Epidermal growth factor receptor (EGFR), EGFR (gene 1956)
Nature of the experiment: BSK_hDFCGF_EGFR: BioMAP Diversity Plus: hDFCGF Assay for Epidermal growth factor receptor (EGFR) Biomarker Activity (AID 2283057). Particulars: primary human foreskin fibroblasts; actives raise or lower the signal. A digest of the protocol:
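EGFR levels by ELISA in human dermal fibroblast cultures, 24 h post-treatment, fitted bidirectionally versus DMSO. Parallel wells stained with sulforhodamine B to detect overt cytotoxicity.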

Read-out in experiment [2]: Interleukin-8 (IL8), CXCL8 (gene 3576)
Nature of the experiment: BSK_hDFCGF_IL8: BioMAP Diversity Plus: hDFCGF Assay for Interleukin-8 (IL8) Biomarker Activity (AID 2283058). Particulars: primary human foreskin fibroblasts; actives raise or lower the signal. In short, it runs like this: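 Primary human foreskin fibroblasts (hDFCGF system) dosed with chemical; IL-8 measured by ELISA 24 hours later. Bidirectional curve fitting relative to DMSO baseline; cytotoxicity tracked in parallel cultures by SRB total protein staining.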

The nature of experiment [3]: BSK_hDFCGF_Proliferation: Cell Proliferation Assessment in the BioMAP Diversity Plus: hDFCGF Assay (AID 2283059).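 Also: curves fitted for both rise and fall of signal versus DMSO baseline.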 Particulars: primary human foreskin fibroblasts. A digest of the protocol:
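Sub-confluent human foreskin fibroblast cultures receive test chemical […]. Relative cell number is quantified by sulforhodamine B staining (0.1%, after 10% TCA fixation) at 560 nm, with bidirectional fitting referenced to DMSO.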

Read-out in experiment [4]: Macrophage colony-stimulating factor (MCSF), CSF1 (gene 1435)
Nature of the experiment: BSK_hDFCGF_MCSF: BioMAP Diversity Plus: hDFCGF Assay for Macrophage colony-stimulating factor (MCSF) Biomarker Activity (AID 2283060). The settings on record: primary human foreskin fibroblasts; actives raise or lower the signal. In short, it runs like this:
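Human foreskin fibroblast primary cultures; M-CSF measured by ELISA 24 hours after chemical dosing. Bidirectional fitting relative to DMSO, with overt cytotoxicity tracked by parallel SRB total-protein staining (0.1% SRB, 10% TCA fixation, 560 nm).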

A short description of experiment [5]: BSK_hDFCGF_SRB: Viability Assessment in the BioMAP Diversity Plus: hDFCGF Assay (AID 2283061).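 Also: cells exposed to compound for 24 h before the read.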 The settings on record: primary human foreskin fibroblasts. In short, it runs like this: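 Human foreskin fibroblasts in 96-well plates were treated 24 h. Total protein was measured by 0.1% SRB staining after 10% TCA fixation, read at 560 nm. Data were fitted bidirectionally against DMSO.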

Read-out in experiment [6]: TIMP metallopeptidase inhibitor 1 (TIMP1), TIMP1 (gene 7076)
Nature of the experiment: BSK_hDFCGF_TIMP1: BioMAP Diversity Plus: hDFCGF Assay for TIMP metallopeptidase inhibitor 1 (TIMP1) Biomarker Activity (AID 2283062). The settings on record: primary human foreskin fibroblasts; actives raise or lower the signal. In short, it runs like this: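 Human foreskin fibroblast primary cultures dosed for 24 h; secreted/surface TIMP-1 quantified by ELISA. Bidirectional curve fitting against DMSO baseline; cytotoxicity tracked in parallel cultures by SRB total-protein staining.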

Read-out in experiment [7]: Monokine induced gamma interferon (MIG), CXCL9 (gene 4283)
Nature of the experiment: BSK_hDFCGF_MIG: BioMAP Diversity Plus: hDFCGF Assay for Monokine induced gamma interferon (MIG) Biomarker Activity (AID 2283063). Particulars: primary human foreskin fibroblasts; actives raise or lower the signal. In short, it runs like this:
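MIG/CXCL9 measured by ELISA 24 h after dosing primary human skin fibroblasts. Activity fitted in both directions against DMSO controls. Cytotoxicity was checked in parallel cultures by SRB staining read at 560 nm.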

Read-out in experiment [8]: Matrix Metallopeptidase 1 (MMP1), MMP1 (gene 4312)
Nature of the experiment: BSK_hDFCGF_MMP1: BioMAP Diversity Plus: hDFCGF Assay for Matrix Metallopeptidase 1 (MMP1) Biomarker Activity (AID 2283064). Particulars: primary human foreskin fibroblasts; actives raise or lower the signal. A digest of the protocol: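 ELISA read-out of MMP1 from human foreskin fibroblasts (primary skin cells), 24 h post-dose. Gain or loss of signal was fitted bidirectionally versus DMSO negative control; cytotoxicity was checked by SRB in parallel cultures.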

Read-out in experiment [9]: Plasminogen activator inhibitor-1 (PAI1), SERPINE1 (gene 5054)
Nature of the experiment: BSK_hDFCGF_PAI1: BioMAP Diversity Plus: hDFCGF Assay for Plasminogen activator inhibitor-1 (PAI1) Biomarker Activity (AID 2283066). The settings on record: primary human foreskin fibroblasts; actives raise or lower the signal. In short, it runs like this:
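PAI-1 levels in human dermal foreskin fibroblasts were quantified by ELISA 24 h after dosing, with gain or loss analysed against DMSO. Overt cytotoxicity was checked by sulforhodamine B total-protein staining in parallel cultures.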

Read-out in experiment [10]: Intercellular Adhesion Molecule 1 (ICAM1), ICAM1 (gene 3383)
Nature of the experiment: BSK_KF3CT_ICAM1: BioMAP Diversity Plus: KF3CT Assay for Intercellular Adhesion Molecule 1 (ICAM1) Biomarker Activity (AID 2283067). The settings on record: primary human keratinocytes with fibroblasts; actives raise or lower the signal. A digest of the protocol: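 Human keratinocyte–foreskin fibroblast co-culture was treated for 24 h. Cell-surface ICAM-1 was quantified by ELISA, fitted bidirectionally relative to DMSO. Cytotoxicity was checked in parallel cultures by SRB total-protein staining.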

Read-out in experiment [11]: Interferon-gamma inducible Protein 10 (IP10), CXCL10 (gene 3627)
Nature of the experiment: BSK_KF3CT_IP10: BioMAP Diversity Plus: KF3CT Assay for Interferon-gamma inducible Protein 10 (IP10) Biomarker Activity (AID 2283068). Particulars: primary human keratinocytes with fibroblasts; actives raise or lower the signal. In short, it runs like this:
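ELISA read-out of IP-10 after 24 h chemical dosing of human skin primary co-culture (keratinocytes, foreskin fibroblasts). Gain or loss of signal relative to DMSO, bidirectional curve fit.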

Experiment [12] is described as follows: BSK_KF3CT_SRB: Viability Assessment in the BioMAP Diversity Plus: KF3CT Assay (AID 2283069).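 Also: read 24 h after compound addition.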 Particulars: primary human keratinocytes with fibroblasts. In short, it runs like this:
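SRB read-out at 560 nm (0.1% stain, TCA-fixed cells) gauges overt cytotoxicity in a human skin keratinocyte–fibroblast co-culture 24 h post-dosing. Signal change was fitted bidirectionally relative to DMSO control.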

Read-out in experiment [13]: Interleukin-1 alpha (IL1a), IL1A (gene 3552)
Nature of the experiment: BSK_KF3CT_IL1a: BioMAP Diversity Plus: KF3CT Assay for Interleukin-1 alpha (IL1a) Biomarker Activity (AID 2283070). Particulars: primary human keratinocytes with fibroblasts; actives raise or lower the signal. A digest of the protocol:
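Primary skin co-culture (keratinocytes, foreskin fibroblasts), 24 h exposure; ELISA for IL-1a; bidirectional curve fit vs DMSO.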

Read-out in experiment [14]: Transforming growth factor beta 1 (TGFb1), TGFB1 (gene 7040)
Nature of the experiment: BSK_KF3CT_TGFb1: BioMAP Diversity Plus: KF3CT Assay for Transforming growth factor beta 1 (TGFb1) Biomarker Activity (AID 2283072). Particulars: primary human keratinocytes with fibroblasts; actives raise or lower the signal. In short, it runs like this:
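ELISA quantifies TGF-b1 at 24 h post-dose in a primary human skin co-culture of keratinocytes and fibroblasts, with gain or loss judged against DMSO. Parallel SRB total-protein staining flags overt cytotoxicity.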

Read-out in experiment [15]: C-C motif chemokine 2 (Homo sapiens) (UniProt P13500)
Nature of the experiment: BSK_KF3CT_MCP1: BioMAP Diversity Plus: KF3CT Assay for Monocyte Chemoattractant Protein 1 (MCP1/CCL2) Biomarker Activity (AID 2283073). The settings on record: primary human keratinocytes with fibroblasts; actives raise or lower the signal. A digest of the protocol:
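Human keratinocyte–foreskin fibroblast co-culture; MCP-1 measured by ELISA 24 h after dosing. Bidirectional fit vs DMSO; cytotoxicity tracked by SRB total protein in parallel cultures.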

Read-out in experiment [16]: Matrix Metallopeptidase 9 (MMP9), MMP9 (gene 4318)
Nature of the experiment: BSK_KF3CT_MMP9: BioMAP Diversity Plus: KF3CT Assay for Matrix Metallopeptidase 9 (MMP9) Biomarker Activity (AID 2283074).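 As to AC50: MMP9 protein level quantified by ELISA in the co-culture.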 Particulars: primary human keratinocytes with fibroblasts; actives raise or lower the signal. In short, it runs like this: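 ELISA read-out of MMP-9 at 24 h post-dosing in a co-culture of human skin keratinocytes and foreskin fibroblasts. Gain or loss of signal was fitted in both directions against DMSO.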

Read-out in experiment [17]: urokinase plasminogen activator (uPA), PLAU (gene 5328)
Nature of the experiment: BSK_KF3CT_uPA: BioMAP Diversity Plus: KF3CT Assay for urokinase plasminogen activator (uPA) Biomarker Activity (AID 2283075). The settings on record: primary human keratinocytes with fibroblasts; actives raise or lower the signal. In short, it runs like this:
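Skin co-culture (keratinocytes + foreskin fibroblasts), human primary; 24 h post-dose; uPA by ELISA; gain/loss fit vs DMSO baseline.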

Read-out in the next experiment: CD40, CD40 (gene 958)
Nature of the experiment: BSK_LPS_CD40: BioMAP Diversity Plus: LPS Assay for CD40 Biomarker Activity (AID 2283076). Particulars: primary human HUVEC with PBMC; actives raise or lower the signal. In short, it runs like this: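 HUVEC plus PBMC co-culture stimulated with LPS; CD40 quantified by ELISA 24 h after compound dosing. Fitting was bidirectional relative to DMSO. SRB staining of parallel cultures flagged overt cytotoxicity.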

Read-out in experiment [18]: Vascular cell adhesion molecule 1 (VCAM1), VCAM1 (gene 7412)
Nature of the experiment: BSK_hDFCGF_VCAM1: BioMAP Diversity Plus: hDFCGF Assay for Vascular cell adhesion molecule 1 (VCAM1) Biomarker Activity (AID 2283065). The settings on record: primary human foreskin fibroblasts; actives raise or lower the signal. A digest of the protocol: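 Human foreskin fibroblast primary cells dosed with chemical, VCAM-1 measured by ELISA at 24 h. Bidirectional curve fitting relative to DMSO as negative control/baseline.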

Read-out in experiment [19]: TIMP metallopeptidase inhibitor 2 (TIMP2), TIMP2 (gene 7077)
Nature of the experiment: BSK_KF3CT_TIMP2: BioMAP Diversity Plus: KF3CT Assay for TIMP metallopeptidase inhibitor 2 (TIMP2) Biomarker Activity (AID 2283071). Particulars: primary human keratinocytes with fibroblasts; actives raise or lower the signal. A digest of the protocol:
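TIMP-2 measured by ELISA at 24 h in human keratinocyte/fibroblast primary co-cultures exposed to chemicals. Both increases and decreases were fitted against DMSO. Parallel cultures were stained with SRB for total protein as an overt-cytotoxicity check.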

For the molecule `O=C1O[C@H]([C@H](O)CO)C(O)=C1O`, the outcome in experiment [1], in [2], in [3], in experiment [4], in experiment [5] and in experiment [6] was inactive. In addition, the outcome in experiment [7], in [8], in [9], in experiment [10], in experiment [11] and in experiment [12] was inactive. In addition, the outcome was “inactive” in experiment [13]; “inactive” in experiment [14]; “inactive” in [15]; “inactive” in [16]; “inactive” in experiment [17]; “inactive” in the experiment with CD40, CD40 (gene 958).

For `O=C1OC(c2ccc(O)cc2)(c2ccc(O)cc2)c2ccccc21`, the AC50 – broadly, the midpoint of the concentration-response curve, whichever way the signal moves – was 20 µM (active) in experiment [1]; 28 µM (active) in experiment [3]; 28.8 µM (active) in experiment [13]; 12.6 µM (active) in experiment [14]; 29.5 µM (active) in [16]; 31.5 µM (active) with CD40, CD40 (gene 958). Besides, the outcome in [2], in [4], in experiment [5], in experiment [6], in experiment [7] and in experiment [8] was inactive. For the same molecule, the result in [9], in experiment [10], in experiment [11], in [12], in experiment [15] and in experiment [17] was inactive.

On to `CCCCCCCC(=O)OC`, for which the result in experiment [1], in experiment [2], in experiment [3], in experiment [4], in [6] and in experiment [7] was inactive. In addition, the result in [8], in experiment [18], in experiment [9], in experiment [10], in experiment [11] and in experiment [12] was inactive. Besides, the outcome in experiment [13], in [19], in experiment [14], in experiment [15], in experiment [16] and in [17] was inactive. Also, the outcome with CD40, CD40 (gene 958) was inactive.

Consider `C/C=C/C=C/C(=O)O`, for which the result in experiment [1], in experiment [2], in experiment [3], in [4], in experiment [5] and in experiment [6] was inactive. The result in experiment [7], in [8], in [9], in experiment [10], in [11] and in experiment [12] was inactive. Also, the outcome in [13] is “inactive”; in experiment [14], “inactive”; in [16], “inactive”; in experiment [17] it was “inactive”; with CD40, CD40 (gene 958) it was “inactive”.
